# Several values for one entry are separate records, joined by “and”; a condition that tells them apart may be missing. Equal entries are not always repeated. Results filed as inconclusive are left out. A structure can be active in one record and inactive in another. Activity calls are given as the source filed them. Rule for the calls, unless noted: active = hit-call score of the fitted dose curve at least 0.9, where 1 is the maximum; inactive = score below 0.9.
# What was measured:
# [1] = CCTE_Mundy_HCI_Cortical_Synap_Neur_Matur_SynapseCount: CCTE's Synaptogenesis and Neurite Maturation Assay in rat cortical cells for Synapse Count, Mundy Lab (AID 2284218)
# Method in brief: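 Read-out: synapse number per neuron, automated high-content imaging of fixed cells immunostained for MAP2 and synaptophysin plus Hoechst nuclei. Rat primary cortical cultures, AraC at DIV 5, chemical dosing DIV 7–12. Positive-direction fit relative to DMSO.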
# [2] = CCTE_Mundy_HCI_Cortical_Synap_Neur_Matur_NeuriteCount: CCTE's Synaptogenesis and Neurite Maturation Assay in rat cortical cells for Neurite Count, Mundy Lab (AID 2284222);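 for outcome: exposure from day 7 to day 12 in vitro with readout at day 12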
# Method in brief: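 Rat primary cortical cells; AraC added at DIV 5, chemicals dosed with media change at DIV 7 through DIV 12. MAP2/synaptophysin/Hoechst immunostaining, high-content imaging of neurite number; fitted relative to DMSO.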
# [3] = CCTE_Mundy_HCI_Cortical_Synap_Neur_Matur_CellBodySpotCount: CCTE's Synaptogenesis and Neurite Maturation Assay in rat cortical cells for Cell Body Spot Count, Mundy Lab (AID 2284223)
# Method in brief: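 Read-out: cell body-associated synaptophysin puncta per neuron, imaged after MAP2, synaptophysin and Hoechst staining. Rat cortical cells, AraC DIV 5, chemical dosing DIV 7, fixation DIV 12. Activity fitted in positive direction relative to DMSO baseline.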
# [4] = CCTE_Mundy_HCI_hNP1_Pro_ResponderAvgInten: CCTE's Proliferation Assay in human neuroprogenitor cells, Mundy Lab (AID 2284224; active = hit-call score of the fitted dose curve at least 0.9, where 1 is the maximum;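 note: human neural progenitor cells hNP1 derived from WA09 embryonic stem cells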)
# Method in brief: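 Proliferation was scored as BrdU labelling intensity in human neural progenitors derived from WA09 embryonic cells, measured 26.25 hours after chemical dosing. Activity was fitted relative to DMSO.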
# [5] = TAMU_PeakParms_SingleDonor1434_Chronotropy: Texas A&M University (TAMU) 1.5-hr Human Induced Pluripotent Stem Cell (iPSC)-derived Cardiomyocytes Calcium (Ca+2) Flux Assay for Cardiotoxicity: Chronotropy (changes in peak frequency) (AID 2284217); settings: actives raise or lower the signal
# Method in brief: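 iPSC-derived cardiomyocytes (single donor 1434) dosed at 0.2, 1, 10 and 100 uM in 0.5% DMSO for 1.5 h at 37C; Ca2+ dye fluorescence gave average beat frequency. Zero-beat points removed; bidirectional fit versus DMSO, POD as EC05.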
# [6] = CCTE_Mundy_HCI_hN2_NOG_NeuriteCount: CCTE's Neurite Outgrowth Assay in human hN2 cells for Neurite Count, Mundy Lab (AID 2284219; active = hit-call score of the fitted dose curve at least 0.9, where 1 is the maximum)
# Method in brief: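 In this morphology assay, hNP1-derived neurons received test chemical 2 h post-plating and were fixed two days later in warm paraformaldehyde/sucrose containing Hoechst 33342. Neurites, labelled by rabbit anti-βIII-tubulin (1:800) and Alexa Fluor-488 (1:500), were counted automatically.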
# [7] = CCTE_Mundy_HCI_hN2_NOG_NeuriteLength: CCTE's Neurite Outgrowth Assay in human hN2 cells for Neurite Length, Mundy Lab (AID 2284220; active = hit-call score of the fitted dose curve at least 0.9, where 1 is the maximum)
# Description: CCTE_Mundy_HCI_hN2_NOG is a multiplexed, cell-based-readout assay that uses immature neurons derived from hNP1 neuroprogenitor cells with measurements taken at 50.33 hours after chemical dosing in a microplate: 96-well plate.CCTE_Mundy_HCI_hN2_NOG_NeuriteLength is one of four components of the CCTE_Mundy_HCI_hN2_NOG assay. It measures neurite outgrowth related to neurite length using High Content Imaging of fluorescently labelled markers.[…] Using a type of morphology reporter, loss -of-signal activity can be used to understand developmental effects.
# Exposure starts 2 hours post-plating by adding 10 ul of the working solution to 90 ul of media in the wells for a 1/10 dilution. Forty-eight hours after chemical treatment cells are fixed by direct addition of 100 ul of warm (37C) Dulbecco's phosphate buffered saline (DPBS) fixative solution containing 8% paraformaldehyde, 8% sucrose, and 0.1% of 3 mg/ml Hoechst 33342 into each well. Primary antibodies are prepared by dilution in Immunocytochemical Staining Buffer (ISB), 10X Dulbecco's PBS, 0.1% Saponin, 5% Bovine Serum Albumin, 0.5% NaN3 (Sodium Azide) and betaIII-tubulin (rabbit anti-betaIII-tubulin, 1:800) followed by Alexa Fluor-488 secondary (1:500) to label neuronal cell bodies and neurites. A Cellomics ArrayScan VTi HCS Reader is used for automated image acquisition and analysis of neurite outgrowth.
# [8] = CCTE_Mundy_HCI_hN2_NOG_NeuronCount: CCTE's Neurite Outgrowth Assay in human hN2 cells for Neuron Count, Mundy Lab (AID 2284221; active = hit-call score of the fitted dose curve at least 0.9, where 1 is the maximum)
# Method in brief: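 Read-out is the number of betaIII-tubulin-positive neurons imaged by automated high-content analysis, with DMSO as negative control.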
# [9] = BSK_BT_PBMCCytotoxicity: PBMC Cytotoxicity Assessment in the BioMAP Diversity Plus: BT Assay (AID 2284225); settings: primary human B cells with PBMC;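 note: PBMC viability measured by Alamar Blue dye reduction fluorescence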
# Method in brief: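 Primary human co-culture of B cells and PBMC, pre-dosed 1 h then activated with SEB and TSST-1. Cytotoxicity is taken from Alamar Blue dye reduction, added for 6 h at the end of a 90 h incubation.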
# [10] = read-out: Secreted IgG (sIgG), gene 3500; assay: BSK_BT_sIgG: BioMAP Diversity Plus: BT Assay for Secreted IgG (sIgG) Biomarker Activity (AID 2284226); settings: primary human B cells with PBMC
# Method in brief: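 Human B cell/PBMC co-culture; compound exposure 24 h; sIgG by ELISA; gain-of-signal fit vs DMSO baseline.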
structure (smiles),measurement,setting,value
COC(=O)N(OC)c1ccccc1COc1ccn(-c2ccc(Cl)cc2)n1,AC50,[1],0.0709 µM (active)
same,AC50,[2],0.105 µM (active)
same,AC50,[3],113 nM (active)
same,AC50,[4],81.5 µM (active)
C=CC1(C)OC(=O)N(c2cc(Cl)cc(Cl)c2)C1=O (stereo unspecified),outcome,[1],inactive
same,outcome,[2],inactive
same,outcome,[3],inactive
same,outcome,[4],inactive
CCCCC(CC)COC(=O)c1ccccc1C(=O)OCC(CC)CCCC (stereo unspecified),AC50,[5],50 µM (active)
same,AC50,[1],6.28 µM (active) and 4 µM (active)
same,outcome,[6],inactive
same,outcome,[7],inactive
same,outcome,[8],inactive
same,AC50,[2],4.84 µM (active)
same,AC50,[3],8.27 µM (active) and 7.64 µM (active)
same,AC50,[4],9.27 µM (active) and 3.62 µM (active)
CCOC(=O)CC(SP(=S)(OC)OC)C(=O)OCC (stereo unspecified),AC50,[1],50 µM (active)
same,outcome,[1],inactive
same,AC50,[6],34.8 µM (active)
same,AC50,[7],34.2 µM (active)
same,AC50,[8],33.6 µM (active)
same,outcome,[2],inactive
same,outcome,[3],inactive
same,outcome,[4],inactive
C=CCC1=C(C)C(OC(=O)C2C(C=C(C)C)C2(C)C)CC1=O (stereo unspecified),outcome,[1],inactive
same,outcome,[2],inactive
same,outcome,[3],inactive
COc1cnc(OC)n2nc(NS(=O)(=O)c3c(OCC(F)F)cccc3C(F)(F)F)nc12,outcome,[9],inactive
same,outcome,[10],inactive
CCOc1cc(Oc2ccc(C(F)(F)F)cc2Cl)ccc1[N+](=O)[O-],AC50,[1],11.9 µM (active)
same,AC50,[2],16.6 µM (active)
same,AC50,[3],14300 nM (active)
same,AC50,[4],10.9 µM (active)
CN(C)C(=S)SSC(=S)N(C)C,AC50,[1],0.0587 µM (active)
same,AC50,[2],0.0585 µM (active)
same,AC50,[3],78.3 nM (active)
same,AC50,[4],0.0771 µM (active)
COP(N)(=O)SC (stereo unspecified),outcome,[1],inactive
same,outcome,[6],inactive
same,outcome,[7],inactive
same,outcome,[2],inactive
same,outcome,[3],inactive
N#Cc1nn(-c2c(Cl)cc(C(F)(F)F)cc2Cl)c(N)c1S(=O)C(F)(F)F (stereo unspecified),AC50,[1],3.22 µM (active)
same,outcome,[2],inactive
same,outcome,[3],inactive
same,outcome,[4],inactive
